# From PubChem BioAssay
# PLCg1 inh = PLC-gamma1 enzyme inhibitors, primary screen, biochemical, fluorescence, purified enzyme. 1-phosphatidylinositol 4,5-bisphosphate phosphodiesterase gamma-1 (Homo sapiens), P19174. fluorogenic substrate. inhibition, % at 12.2 µM. hit rate 0.84% among 370,000; in the data active means inhibition above about 9.5%
# ADAM10 inh = human ADAM10 inhibitors, primary screen, biochemical, QFRET, HTS | Disintegrin and metalloproteinase domain-containing protein 10 (Homo sapiens), O14672 | hit rate 0.62% among 370,000 | AID 720582, 2013 | inhibition, % at 7 µM | recombinant ADAM10, EDANS/DABCYL FRET peptide cleavage, 3 h;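 active means inhibition above a per-campaign cutoff equal to the mean of compounds falling between control-based bounds plus 3 SD, cut at about 20% in these data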;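 further: 0% = DMSO wells while the 100% control is not disclosed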
# ADAM17 inh = ADAM17 inhibitors, primary screen, biochemical, QFRET. Disintegrin and metalloproteinase domain-containing protein 17 (Homo sapiens), P78536. recombinant ADAM17, EDANS/DABCYL FRET peptide cleavage. inhibition, % at 6.95 µM. hit rate 0.83% among 370,000. AID 720648, 2013;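 active means inhibition above the mean of compounds lying between control limits plus 3 SD, set per campaign, cut at about 8.5% in these data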;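 further: 0% = DMSO-only wells as the low control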
# KLK7 zymogen act = proKLK7 zymogen activators, primary screen, biochemical, fluorescence intensity; purified proKLK7, EDANS-DABCYL substrate fluorescence; 100% is mature enzyme control, 0% vehicle; hit rate 0.9% among 370,000; activation, % at 7 µM;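 active means activation above the mean of all tested compounds plus 3 SD, computed per campaign excluding outliers beyond control limits, cut at about 13% in these data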
# PLC-beta3 inh = human PLC-beta3 inhibitors, primary screen, biochemical, fluorescence. AID 720704, 2013. inhibition, % at 12.2 µM. Purified PLC-beta3, fluorogenic substrate. 1-phosphatidylinositol 4,5-bisphosphate phosphodiesterase beta-3 (Homo sapiens), Q01970. hit rate 0.18% among 370,000; in the data active means inhibition above about 11%;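 further: 0% = median of compound wells on plate and 100% = full blocker control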
# ADAM10 confirm = human ADAM10 inhibitors, confirmation, biochemical, QFRET, triplicate | shares compounds with ADAM10 inh | ADAM10 QFRET peptide cleavage, EDANS fluorescence | AID 743208, 2013 | inhibition, % at 6.95 µM | hit rate 1% among 2,100;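 active means inhibition above about 20% chosen separately for each screening run, limit read from the data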;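 further: 0% = DMSO wells and 100% = marimastat wells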
# ADAM17 ctr = ADAM17 inhibitors, counter-screen for ADAM10 exosite inhibitor project, biochemical, QFRET, high throughput; ADAM17 QFRET peptide cleavage, EDANS fluorescence; shares compounds with ADAM10 inh; AID 743214, 2013; inhibition, % at 6.95 µM; hit rate 0.5% among 2,100;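 active means mean triplicate inhibition above the solvent-only control wells' mean plus 3 SD, cut at about 12% in these data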;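 further: 0% = DMSO wells and 100% = marimastat wells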
# ADAM10 counter = ADAM10 inhibitors, counter-screen for ADAM17 exosite inhibitor project, biochemical, FRET, human ADAM10; shares compounds with ADAM17 inh; recombinant ADAM10, EDANS/DABCYL FRET peptide cleavage, 3 h; inhibition, % at 6.95 µM; hit rate 47% among 2,900;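 active means mean inhibition over the triplicate runs exceeds the activity threshold set in the earlier primary screen, cut at about 20% in these data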;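 further: 0% = DMSO wells and 100% = marimastat wells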
# ADAM17 confirm = ADAM17 inhibitors, hit retest, confirmation, biochemical, QFRET peptide cleavage; shares compounds with ADAM17 inh; recombinant ADAM17, EDANS/DABCYL QFRET peptide cleavage; inhibition, % at 6.95 µM; hit rate 65% among 2,900;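 active means mean inhibition across replicates above the hit cutoff set in the primary screen, cut at about 8.5% in these data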;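 further: 0% = DMSO wells and 100% = marimastat wells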
# * = called active by the depositor; nt = not tested or not shown. Only some compounds are listed: those with a hit (about 2.9% of all), similar ones and a draw of the others.
SMILES,PLCg1 inh,ADAM10 inh,ADAM17 inh,KLK7 zymogen act,PLC-beta3 inh,ADAM10 confirm,ADAM17 ctr,ADAM10 counter,ADAM17 confirm
CCn1nc(C(=O)N[C@@H](CCSC)c2nc3ccccc3[nH]2)c2ccccc2c1=O,-0.3,-3.8,-1.1,0.4,-0.8,nt,nt,nt,nt
Cc1ccc(C=Nn2c(-c3n[nH]c4c3CCC4)n[nH]c2=S)o1,-2.4,-8.4,-2.4,0.9,-2.7,nt,nt,nt,nt
O=C(Nc1ccc(Cl)cc1)OC1CCC12CCC(c1ccccc1)CC2 (stereo not given),-0.2,10.3,3.4,-0.1,1.9,nt,nt,nt,nt
CCN(CC(=O)Nc1cccc(OC)c1)CC(=O)Nc1ccc(Br)c(C)c1,6.4,22.6*,11.8*,0.3,-2.4,2.4,1.1,44.8*,16.1*
CC(C)(C)OC(=O)NCCCCCNC(=O)c1[nH]cnc1C(=O)Nc1ccc(Cl)cc1,0.6,30.6*,13.7*,0.0,4.7,5.4,1.6,39.1*,21.8*
CCOC(=O)C1=C(C)N(Cc2ccccc2)C(=O)NC1c1ccccc1OS(=O)(=O)c1ccccc1[N+](=O)[O-] (stereo not given),1.9,21.3*,9.8*,0.7,3.8,13.9,4.0,49.2*,20.7*
C[C@H]1CCCCO[C@@H](CN(C)S(=O)(=O)c2ccc(F)cc2)[C@@H](C)CN([C@@H](C)CO)C(=O)c2cc(NC(=O)Nc3ccc4c(c3)OCO4)ccc2O1,-0.2,4.2,-1.2,0.6,1.6,nt,nt,nt,nt
FC(F)Sc1ccc(NC(=S)NC2CCCCC2)cc1,8.4,25.5*,14.0*,0.1,7.2,4.2,0.8,15.3,10.6*
O=C(C1CCN(c2ncnc3c2sc2cccc(F)c23)CC1)N1CCN(C(=O)C2CCCO2)CC1 (stereo not given),-73.2,-94.3,-23.1,-1.8,-99.7,nt,nt,nt,nt
CCOC(=O)[C@H]1[C@H]2COc3ccc(Br)cc3[C@@H]2N2C(=O)c3cc(Br)ccc3NC(=O)[C@@]12C,-2.5,20.3*,11.2*,-0.3,-0.7,1.9,-0.6,16.6,10.6*
CCc1cc(Cn2nc(-c3ccccc3)cc2C(=O)NCc2ccc(C)cc2)on1,-0.1,28.9*,9.1*,0.2,-0.8,7.9,3.5,24.1*,13.1*
CC(O)(c1ccc(F)c(F)c1)c1nc(-c2cccc(C(F)(F)F)c2)cs1 (stereo not given),-0.1,26.3*,11.0*,0.1,1.0,10.7,3.2,32.7*,16.8*
CCCCn1nnnc1C(c1cccc2ccccc12)N1CCN(C/C=C/c2ccccc2)CC1 (stereo not given),2.5,-0.2,-0.7,-0.2,-0.9,nt,nt,nt,nt
Cc1ccc(SCCNC(=O)c2ccc(C)c(S(=O)(=O)Nc3cccc(C)c3)c2)cc1,1.5,27.0*,12.0*,0.1,1.1,6.9,3.0,30.4*,17.2*
CCOC(=O)[C@]12CCCC=C1N(Cc1ccc(OC)cc1)C(=O)[C@@H]2CC(=O)NCCC(C)C,3.5,-1.6,-1.3,0.3,1.9,nt,nt,nt,nt
CCOC(=O)c1ccc(S(=O)(=O)NCC(c2ccc(N(C)C)cc2)c2c[nH]c3ccccc23)cc1 (stereo not given),-1.9,26.2*,12.1*,-0.6,-5.4,8.9,3.3,35.9*,22.8*
COP(=O)(O)C(Cc1ccccc1)NC(=O)OCc1ccccc1 (stereo not given),1.6,3.6,-1.4,-0.3,0.4,nt,nt,nt,nt
